Source: PubChem
TDP1 block = qHTS Assay for Inhibitors of Tyrosyl-DNA Phosphodiesterase (TDP1); Tyrosyl-DNA phosphodiesterase 1 (Homo sapiens), Q9NUW8; recombinant TDP1, AlphaScreen DNA substrate cleavage; Potency, µM (highest dose often 130 µM), for inactives: top-dose activity change, negative = inhibition, most hits filed as inhibitors; 0.28% of 350,000 active; AID 485290, 2010; further: nearly all actives have a fitted effect of over 40% in size
Target sequence (Q9NUW8 whole entry, looked up): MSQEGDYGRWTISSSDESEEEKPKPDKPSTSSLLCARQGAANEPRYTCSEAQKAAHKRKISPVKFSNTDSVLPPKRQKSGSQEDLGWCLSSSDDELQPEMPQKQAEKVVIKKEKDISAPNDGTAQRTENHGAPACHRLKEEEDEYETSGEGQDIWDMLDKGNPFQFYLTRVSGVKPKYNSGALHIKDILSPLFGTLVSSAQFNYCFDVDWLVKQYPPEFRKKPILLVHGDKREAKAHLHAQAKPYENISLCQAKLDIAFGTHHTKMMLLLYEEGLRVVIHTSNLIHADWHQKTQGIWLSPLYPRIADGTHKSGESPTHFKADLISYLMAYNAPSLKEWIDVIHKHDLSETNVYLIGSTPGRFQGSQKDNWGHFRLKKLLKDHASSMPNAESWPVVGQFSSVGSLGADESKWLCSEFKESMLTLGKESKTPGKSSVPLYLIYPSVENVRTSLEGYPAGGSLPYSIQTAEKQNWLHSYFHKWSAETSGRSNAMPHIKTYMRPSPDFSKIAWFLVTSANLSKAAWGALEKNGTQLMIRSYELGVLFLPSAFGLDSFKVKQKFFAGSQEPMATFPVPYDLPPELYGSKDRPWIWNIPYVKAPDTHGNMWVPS
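Here, a 5' biotin and 3' phosphotyrosine-FITC DNA oligonucleotide reports Tdp1 activity: intact substrate bridges AlphaScreen beads, while cleavage leaves a 3' phosphate and drops signal. All incubations at room temperature.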
GCN5L2 inh = qHTS Assay for Inhibitors of GCN5L2. Potency, µM (series often up to 58.9 µM), without a hit: top-dose activity change, negative = inhibition, actives largely listed as inhibitors. AID 504327, 2011. 0.21% of 390,000 active. Histone acetyltransferase KAT2A (Homo sapiens), Q92830. GCN5L2 HAT assay, ThioGlo1 CoA-SH fluorescence
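ThioGlo1-coupled HAT assay: 20nM GCN5L2, 70uM acetyl-CoA, 75uM H3(1-25) peptide, pH 7.5. Fluorescence read at 340/540nm at start and after 20 min at room temperature.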
VDR inh = Inhibitors of the vitamin D receptor (VDR): qHTS; Potency, µM, for the others: max response, negative = inhibition, usual class: inhibitors; VDR-SRC2-3 peptide fluorescence polarization, 2 h; 0.93% of 400,000 active; Vitamin D3 receptor (Homo sapiens), P11473
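The screen uses fluorescence polarization to detect compounds that interfere with recruitment of the SRC2-3 coactivator peptide to VDR; plates are read after 2 h at room temperature.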
TDP1 cell CPT = qHTS for Inhibitors of human tyrosyl-DNA phosphodiesterase 1 (TDP1): qHTS in cells in presence of CPT | chicken DT40 Tdp1-/-;hTDP1 cells + 20 nM CPT, ATP luminescence, 48 h | Potency, µM (top dose mostly 46.2 µM), for the others: at the top dose activity change, negative = growth inhibition, hits mostly inhibitors | 12% of 420,000 active | AID 686979, 2013; further: nearly all actives have a fitted effect of over 55% in size
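Chicken DT40 Tdp1-/- cells complemented with human TDP1, 400 cells/well, exposed to compounds plus 20 nM camptothecin for at least 48 h at 37 C; viability read as ATP content by CellTiter-Glo luminescence.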
PLK1 PBD block = qHTS for Inhibitors of PLK1-PDB (polo-like kinase 1 - polo-box domain): Primary Screen. Serine/threonine-protein kinase PLK1 (Homo sapiens), P53350. Plk1 PBD binding of FITC phosphopeptide, fluorescence polarization. Potency, µM, for inactives: max response, negative = inhibition, actives largely listed as inhibitors. 2.8% of 360,000 active. AID 720504, 2013; further: series mostly up to about 57 µM; nearly all actives have a fitted effect of over 65% in size
TDP1 cell noCPT = qHTS for Inhibitors of human tyrosyl-DNA phosphodiesterase 1 (TDP1): qHTS in cells in absence of CPT; DT40 Tdp1-/- hTDP1 cells, no CPT, ATP luminescence, 48 h; Potency, µM (doses to about 46.2 µM), for inactives: at the top dose activity change, negative = growth inhibition, usual class: inhibitors; 15% of 420,000 active; further: nearly all actives have a fitted effect of over 55% in size
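Seeded 400 DT40-hTDP1 cells/well (vehicle DMSO, no 20 nM CPT); pinned compounds; ≥48 hr at 37 °C; CellTiter-Glo luminescence as viability measure.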
The depositor's hits bear a star; [ ] = dose if it differs, or a comment. The list is not random: actives were taken first. Their share in the collection is about 18%. The call rests on the fitted dose curve; in most records, active means well fitted curve in the direction sought with a large enough effect; inconclusive means small, poorly fitted or top-dose-only effect, or another doubt; inactive means no such curve, though single readings can be large; an effect the other way counts as inactive or inconclusive. On the % scale 0 is the no-effect control and ±100 the full control effect; potency means the concentration at half of the fitted maximal effect.

What do the screens show for `CC(C)C1C(=O)N(Cc2cn(CC3CCCCC3)nn2)CCS(=O)(=O)N1Cc1ccc(-c2ccccc2)cc1` (centres undefined)?
TDP1 cell CPT: 13µM*; PLK1 PBD block: -12%; TDP1 cell noCPT: 4.1µM*

What do the screens show for `O=C1NC2(CCCCCC2)C(=O)N1Cc1ccccc1Cl`?
GCN5L2 inh: -2%; VDR inh: -14%; TDP1 cell CPT: -3%; PLK1 PBD block: -3%; TDP1 cell noCPT: -14%

Results for COc1ccc(/C=N/NC(=O)CN2CCSCC2)cc1C ?
TDP1 block: 0%; GCN5L2 inh: -2%; VDR inh: -4%; TDP1 cell CPT: 3%; PLK1 PBD block: 1%; TDP1 cell noCPT: -7%

How did COc1cc(/C=C(\C#N)C(=O)Nc2cc(C(F)(F)F)ccc2Cl)ccc1OCC(=O)Nc1cccc(C(F)(F)F)c1 do in these assays?
TDP1 block: 0%; GCN5L2 inh: -4%; VDR inh: 4%; TDP1 cell CPT: 23µM*; PLK1 PBD block: 8%; TDP1 cell noCPT: inconclusive

How did CCc1c(O)nc(SCC(=O)Nc2ccccc2OC)n(-c2ccccc2C)c1=O do in these assays?
TDP1 block: 6%; GCN5L2 inh: -10%; VDR inh: 3%; TDP1 cell CPT: -1%; PLK1 PBD block: -3%; TDP1 cell noCPT: 17%

How did Cc1ccccc1Nc1c(-c2ccc(Br)o2)nc2ccc(Cl)cn12 do in these assays?
TDP1 block: 0%; GCN5L2 inh: -1%; VDR inh: -17%; TDP1 cell CPT: inconclusive; TDP1 cell noCPT: inconclusive

How did O=C(N/N=C/c1ccc2c(c1)OCO2)c1cc2ccccc2o1 do in these assays?
TDP1 block: 50µM*; GCN5L2 inh: -11%; VDR inh: 2%; TDP1 cell CPT: 5%; PLK1 PBD block: -2%; TDP1 cell noCPT: 22%

How did CCOc1ncccc1C(=O)Nc1ccc2nc(C)sc2c1 do in these assays?
TDP1 block: 12%; GCN5L2 inh: -4%; VDR inh: 14%; TDP1 cell CPT: inconclusive; PLK1 PBD block: -19%; TDP1 cell noCPT: 18µM*

How did O=C(NCCc1csc(-c2cccc(F)c2)n1)c1cccs1 do in these assays?
TDP1 block: 4%; GCN5L2 inh: -2%; VDR inh: -1%; TDP1 cell CPT: inconclusive; TDP1 cell noCPT: 16µM*

How did CCOC(=O)c1cnc2ccc(OC)cc2c1Nc1ccc(N2CCN(C)CC2)cc1 do in these assays?
GCN5L2 inh: -3%; VDR inh: -4%; TDP1 cell CPT: 23µM*; PLK1 PBD block: 6.7µM*; TDP1 cell noCPT: 21µM*

How did CCC(Sc1nc2sc(C(=O)OC)c(C)c2c(=O)n1N)C(=O)N(CC)CC (centres undefined) do in these assays?
TDP1 block: 4%; GCN5L2 inh: 0%; VDR inh: 4%; TDP1 cell CPT: inconclusive; PLK1 PBD block: 1%; TDP1 cell noCPT: 13µM*

What do the screens show for `CCC(=O)Nc1ccc(/C(C)=N/NC(=O)c2c(Br)c(C)nn2C)cc1`?
TDP1 block: 0%; GCN5L2 inh: -2%; VDR inh: 7%; TDP1 cell CPT: inconclusive; PLK1 PBD block: -14%; TDP1 cell noCPT: 15µM*

How did CCOc1ccc(-c2nnc(-c3ccncc3)o2)cc1OCC do in these assays?
TDP1 block: -5%; GCN5L2 inh: -3%; VDR inh: -7%; TDP1 cell CPT: -9%; PLK1 PBD block: -6%; TDP1 cell noCPT: inconclusive

How did CCS(=O)(=O)N1CCC2(CC1)OCCN2S(=O)(=O)c1ccc(C)cc1 do in these assays?
TDP1 block: 6%; GCN5L2 inh: 0%; VDR inh: 9%; TDP1 cell CPT: -5%; PLK1 PBD block: -11%; TDP1 cell noCPT: -25%

Results for COc1ccccc1Oc1ccnc2cc(Cl)ccc12 ?
TDP1 block: 9%; GCN5L2 inh: -5%; VDR inh: -5%; TDP1 cell CPT: inconclusive; PLK1 PBD block: -2%; TDP1 cell noCPT: inconclusive

What do the screens show for `COC(=O)c1ccc(/C=C/C(=O)c2cccc(OC)c2)cc1`?
TDP1 block: 7%; GCN5L2 inh: -4%; VDR inh: 22µM*; TDP1 cell CPT: inconclusive; PLK1 PBD block: -18%; TDP1 cell noCPT: 23µM*

What do the screens show for `O=C(O)c1ccc(Cl)cc1NC(=O)C1CCN(S(=O)(=O)c2cccs2)CC1`?
TDP1 cell CPT: 16%; PLK1 PBD block: inconclusive; TDP1 cell noCPT: -2%

How did CCN(Cc1cc2ccccc2[nH]c1=O)S(=O)(=O)c1ccccc1 do in these assays?
TDP1 block: 4%; GCN5L2 inh: -6%; VDR inh: 9%; TDP1 cell CPT: -10%; PLK1 PBD block: -4%; TDP1 cell noCPT: -24%

What do the screens show for `COc1ccc([C@H]2/C=C\CN(C(=O)C3CC3)[C@@H](C)C(=O)N2Cc2ccc(F)cc2)cc1`?
VDR inh: -6%; TDP1 cell CPT: 23µM*; PLK1 PBD block: 3%; TDP1 cell noCPT: 12µM*

Results for O=C(COc1cccc2ccccc12)N/N=C/c1ccccc1OCc1ccc(C(=O)O)cc1 ?
TDP1 block: 7%; GCN5L2 inh: inconclusive; VDR inh: 4%; TDP1 cell CPT: 7%; PLK1 PBD block: 27µM*; TDP1 cell noCPT: -12%

Results for COc1cc2[nH]c(=O)n(Cc3ccc(C(=O)NCc4ccccc4)cc3)c(=O)c2cc1OC ?
TDP1 block: 9%; GCN5L2 inh: 3%; VDR inh: -6%; TDP1 cell CPT: 18µM*; TDP1 cell noCPT: inconclusive

Results for O=C(Nc1ccc(Cl)cc1)C1Cc2c(-c3ccccc3)ccnc2O1 (centres undefined) ?
TDP1 cell CPT: inconclusive; PLK1 PBD block: -2%; TDP1 cell noCPT: inconclusive

What do the screens show for `N#Cc1nc(NCC(F)F)c2ncn(-c3cccc(Cl)c3)c2n1`?
TDP1 block: -2%

Results for CCN1C(=O)[C@H]2[C@@H](c3ccc(OC)cc3)N3C(=O)CN(Cc4ccccc4)C(=O)[C@@]3(C)[C@H]2C1=O ?
GCN5L2 inh: 0%; VDR inh: 4%; TDP1 cell CPT: 16%; PLK1 PBD block: -3%; TDP1 cell noCPT: 8%
